Source: PubChem BioAssay (University of Kansas High Throughput Screening Laboratory)
This is a sample that favours compounds with a hit; in the whole collection about 3.6% have one here.
Pf apPOL inh: Pf-apPOL DNA polymerase inhibition | inhibition, % at 10 µM | hit rate 0.25% among 210,000 | Recombinant Pf-apPOL, molecular beacon fluorescence, 1.5 h | AID 1794808
mHTT CaM bind: inhibitors of human mutant huntingtin-calmodulin interaction | P42858 | AlphaScreen His-mHTT/GST-CaM binding, luminescence | inhibition, % at 15 µM | hit rate 3.6% among 190,000;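 note: 0% = both proteins with DMSO and 100% = one protein alone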
* marks the source's active call; other numbers are inactive results; · = no result shown. Cut-off read from the data, not from the text of the source: active = inhibition above about 50%; inactive = the rest.

SMILES | Pf apPOL inh | mHTT CaM bind
CC(=O)Nc1ccc(O)c(C(=O)O)c1 | -4.5 | ·
Cc1ccc(C2=NN(C(=O)CN3CCOCC3)C(c3ccc(F)cc3)C2)cc1 (stereo not given) | -5.7 | 28.1
CC(C)(C)c1cc(CCC(=O)NNC(=S)NC(=O)c2ccccc2)cc(C(C)(C)C)c1O | -271.0 | 58.1*
Cn1cc(-c2nc(C(=O)NCc3cccc(F)c3)cs2)c2cccnc21 | 2.5 | 91.1*
COc1ccc(C=C2Oc3c(ccc4c3CN(CCN3CCOCC3)CO4)C2=O)c(OC)c1 | -36.4 | 54.9*
Cc1ccc(NC(=O)Nc2nccn(-c3ccc(C)c(C)c3)c2=O)cc1C | -0.3 | -7.1
CC1(C)CC(=O)C2=C(C1)N=C1c3ccccc3C(=O)C1C2c1ccc(O)c(O)c1 (stereo not given) | 11.7 | 48.0
CCOC(=O)COc1ccc(C=C2Oc3cc(OC)ccc3C2=O)cc1OC | -6.8 | 2.5
COc1cc(Br)c(/C=C/c2ccc3cccc(O)c3n2)cc1OC | -5.2 | 35.0
Cc1ccccc1NCC(O)Cn1c(C)c(C)c2ccccc21 (stereo not given) | 1.4 | 96.0*
Cc1cc(Oc2ccc(NC(=O)C(C)C)cn2)ccc1F | -17.5 | -12.2
CC1(C)Nc2sc3c(c2-c2nnnn21)CCCC3 | · | 55.6*
Cc1nc(NCCNS(=O)(=O)c2c(C)noc2C)cc(-n2ccnc2C)n1 | -1.2 | -9.0
COc1ccc(C2CC(c3ccc(Cl)c(Cl)c3)Nc3nc(N)nn32)cc1OC (stereo not given) | 2.0 | 29.0
Cc1ccccc1C(=O)N1CCc2c(c(C(=O)NCc3ccccc3)nn2C)C1 | -16.4 | 11.5
Oc1cccc(Nc2nc(-c3ccccn3)cs2)c1 | -4.1 | 99.0*
COc1ccccc1NCC(=O)c1ccc(C)c(C)c1 | 64.6* | 34.0
O=C(CN1CCOCC1)N1N=C(c2ccccc2Cl)CC1c1ccccc1Cl (stereo not given) | -3.2 | 100.2*
Cc1cccc(NC(=O)CSc2cn(CCNC(=O)c3ccc(F)cc3)c3ccccc23)c1 | -6.1 | 40.0
CN(CC(=O)Nc1cccc(F)c1)S(=O)(=O)c1ccc(Cl)cc1 | 1.6 | -3.1
CCCC(=O)NC(c1ccc(Cl)cc1Cl)c1ccc2cccnc2c1O (stereo not given) | -4.2 | 100.0*
Cc1ccc(NC(=O)N2CCCC(CCC(=O)N3CCOCC3)C2)cc1 (stereo not given) | -5.6 | 0.7
Cc1ccc(C2CC(c3ccc(Cl)cc3)n3nnnc3N2)cc1 (stereo not given) | 3.5 | 54.0*
CC1CCN(c2nc3c(c(=O)n(Cc4ccc(Br)cc4)c(=O)n3C)n2C)CC1 | 1.5 | -3.0
O=S(=O)(Cc1nc(-c2cccc(C(F)(F)F)c2)no1)c1ccc(F)cc1 | -8.1 | -35.7
SMILES | Pf apPOL inh | mHTT CaM bind
CCN(c1ccc(C)c(C)c1)S(=O)(=O)c1ccc2c(c1)CC(C)N2C(C)=O (stereo not given) | -1.1 | 70.0*
CC1CC[N+](C)(CC(O)COc2ccc(C34CC5CC(CC(C5)C3)C4)cc2)CC1 (stereo not given) | -0.6 | -8.9
Cc1nc(SCc2ccccc2)[nH]c(=O)c1CC(=O)O | -15.5 | -6.7
COCCN=C1Nc2ccccc2NC12CCCN(C(=O)CCc1c[nH]c3ccccc13)C2 (stereo not given) | -2.9 | 70.8*
Cc1cccn2c(=O)c3cc(C(=O)NC(C)c4ccccc4)c(=N)n(Cc4ccco4)c3nc12 (stereo not given) | 3.9 | 51.0*
CC1(C(=O)NCc2ccc(F)cc2)CCCN(C(=O)NCc2ccccc2)C1 (stereo not given) | -8.8 | 3.1
O=C(NCc1cccc2ccccc12)NCC1CN(c2ccccc2)C(=O)O1 (stereo not given) | -0.3 | -3.5
C=CC[n+]1c(Nc2ccccc2)sc(C)c1-c1ccccc1 | 1.2 | 11.1
Fc1cccc(Cl)c1C1C=C(c2ccc(I)cc2)Nc2ncnn21 (stereo not given) | 1.1 | 15.0
Fc1ccc(C2Nc3ccc(Br)cc3C3C=CCC32)cc1 (stereo not given) | -0.8 | 15.0
O=C(Nc1ccc([N+](=O)[O-])cc1)C1C(c2ccccc2)C1(Cl)Cl (stereo not given) | -8.5 | 94.1*
CCN(CCC#N)c1ccccc1 | -4.1 | -4.4
COc1ccccc1Nc1nc(-c2c(C)nc3ccccn23)cs1 | -2.6 | 61.5*
CC(C)CN1CCn2cc(C(=O)N3CCN(c4cccc(Cl)c4)CC3)nc2C1 | -1.4 | 85.8*
Cc1cccc(NS(=O)(=O)c2ccc(Cl)cc2)n1 | 0.4 | -2.0
Cc1ccccc1C(=O)Nc1nnc(C2CC(=O)N(c3ccc(S(C)(=O)=O)cc3)C2)o1 (stereo not given) | -0.8 | 46.4
O=C(CSCc1ccccc1)Nc1ccc(OCC(=O)N2CCOCC2)cc1 | -15.1 | 3.9
CCOc1cc(/C=C2\SC(=Nc3ccccc3)NC2=O)cc(Br)c1O | -52.5 | 86.0*
OCCNC(=S)Nc1ccc2c(c1)OCO2 | -0.2 | ·
O=[N+]([O-])c1cc(Cl)ccc1NCCNS(=O)(=O)c1ccccc1 | -0.6 | 41.0
Cc1nccn1CC(C)C(=O)O (stereo not given) | 1.2 | -0.5
Cc1ccc(S(=O)(=O)Nc2cc(Cl)c3oc4c(c3c2)C(=O)CCC4)c(C)c1 | -1.2 | 4.0
CN1CCN(C(=O)c2csc(N3CCN(c4ccccc4F)CC3)n2)CC1 | -3.4 | 27.3
O=C(NC1CCCCCC1)c1ccc2c(c1)NC(=O)C1CCCCN21 (stereo not given) | -3.3 | 4.4
COc1cc(C(=O)Nc2c3c(nn2-c2ccc(C)cc2C)CSC3)cc(OC)c1OC | -6.8 | -2.0
SMILES | Pf apPOL inh | mHTT CaM bind
COc1cc(N=Cc2nc(-c3ccccc3F)oc2O)c(C(=O)O)cc1OC | 2.1 | 0.0
O=C1NC2(CCN(C(=O)Cc3cccc(F)c3)CC2)Nc2c(Cl)cccc21 | 0.6 | -8.3
CCc1ccc(C2CC(c3cc(OC)ccc3OC)n3ncnc3N2)cc1 (stereo not given) | -6.7 | 51.0*
COc1ccc2oc(=Nc3ccc(F)cc3F)c(C(=O)NC(C)=O)cc2c1 | -3.7 | 2.0
CCN(C)c1ccc(/C=C2/C(=O)N(c3cccc(Br)c3)N=C2C)cc1 | -0.7 | 90.0*
CCSc1ccsc1C1C(C#N)=C(N)N(c2ccccc2)C2=C1C(=O)CCC2 (stereo not given) | -2.3 | 15.0
Cc1cccc(Nc2nc(-c3ccc(C)c(C)c3)cs2)c1 | -6.6 | 54.7*
Cc1nn(-c2ccc(C(=O)N3CCN(c4cccc(Cl)c4)CC3)cc2)c2c1C(=O)CCC2 | -1.7 | 82.6*
COc1ccc(OC)c(C2C=C(Nc3ccccc3)C(=O)N2c2ccccc2)c1 (stereo not given) | -6.6 | 5.0
CN(C)c1ccc(C2CC(c3ccccc3)=NN2C(=O)c2ccc(F)cc2)cc1[N+](=O)[O-] (stereo not given) | -1.2 | 55.0*
Cc1nnc(NC(=O)C2CC(=O)N(CCc3c[nH]c4ccc(Cl)cc34)C2)s1 (stereo not given) | 0.3 | 11.6
O=C1Nc2c(Br)cc(Br)cc2/C1=C/c1ccco1 | -6.0 | 12.0
CCCCCCSc1nnc(-c2ccco2)c(-c2ccco2)n1 | 3.5 | 90.0*
Cc1ccccc1NC=CC(=O)c1ccc(Cl)cc1 | 2.3 | 3.0
